In PubChem BioAssay AID847 (SRMLSC, 2007):
The whole screen tested about 41,000 compounds, of which about 190 (0.46%) were called active.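 How the source made its calls: active means viability at or below the median of all test compounds minus 3 SD, in both replicates if run twice (cut at about 45% in these data); inconclusive means duplicate replicates that disagree with each other; inactive means viability above that cutoff in every replicate.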 The sample as a whole holds a higher share of actives than the screen did.

Test: viability loss of SK-BR-3 cells – cell-based, human, 24 h, primary screen (AID 847);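 further: 100% = median untreated cell wells and 0% = median positive control drug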
Conditions: SK-BR-3 viability, CellTiter-Glo ATP luminescence, at 10 µM, hits give low values

Compound | viability
Cc1ccc2nc(NC3=NCN(CCc4ccccc4)CN3)nc(C)c2c1 | 95.4% (inactive)
COC(=O)Nc1c(C)n(C)n(-c2ccccc2)c1=O | 104% (inactive)
O=C(Nc1nn(Cc2ccccc2F)cc1Br)c1cccs1 | 98.6% (inactive)
O=C(Cc1cccs1)N1CCCC(c2nc(-c3ccc(S(=O)(=O)N4CCCC4)cc3)no2)C1 (centres undefined) | 72.5% (inactive)
CCOC(=O)c1ccc(N2C(=O)CC(N3CC(C)OC(C)C3)C2=O)cc1 (centres undefined) | 82.9% (inactive)
CC(C)C(c1nnnn1CCc1ccccc1)N1CCN(C(=O)c2ccco2)CC1 (centres undefined) | 102% (inactive)
COC(=O)[C@H](CCSC)NC(=O)Nc1ccc(OC)cc1 | 86.4% (inactive)
O=C(Nc1nc2cc3c(cc2s1)OCCO3)c1cccc(S(=O)(=O)N2CCOCC2)c1 | 79.5% (inactive)
C=CCN1C(=O)C(O)(CC(=O)c2ccc(Cl)cc2)c2ccccc21 (centres undefined) | 86.7% (inactive)
O=C(NCCCNCc1ccccc1)c1ccc(/C=N/O)nc1 | 117% (inactive)
Cc1ccc(C(C)C)c(OCc2nnc(SCC(=O)Nc3nccs3)n2C)c1 | 92.6% (inactive)
O=C(CSc1ncccn1)NCCc1ccccc1 | 89.6% (inactive)
O=C(NCc1cccnc1)c1cn(-c2ccccc2)nc1-c1cccs1 | 74.3% (inactive)
Cc1cc(N2CCN(Cc3ccc4c(c3)OCO4)CC2)n2ncnc2n1 | 88.1% (inactive)
CC(C)NS(=O)(=O)c1ccc(OCC(=O)Nc2ccc3c(c2)OCCO3)cc1 | 86.3% (inactive)
COc1ccc(S(=O)(=O)N2CCOCC2)cc1C(=O)Nc1nc2ccccc2s1 | 87.8% (inactive)
Cc1ccn2cc(C(=O)NC3CCN(Cc4ccccc4)CC3)nc2c1 | 81% (inactive)
CCOc1ccccc1N(CC(=O)Nc1ccccc1C(=O)OC)S(C)(=O)=O | 114% (inactive)
COc1cc(OC)cc(C(=O)NCCSCc2ccco2)c1 | 80.3% (inactive)
CCOC(=O)Cc1csc(NC(=O)CSc2nc(C)cc(=O)[nH]2)n1 | 43.4% (active)
CCN(CC)C(=O)CSc1nnc(-c2cnccn2)n1-c1ccc(C)cc1 | 112% (inactive)
CC(C)OCCCNc1nc2c(c(=O)n(Cc3ccccc3F)c(=O)n2C)n1C | 68.2% (inactive)
CC(=O)Nc1ccc(S(=O)(=O)Nc2cccc(NC(=O)C(C)(C)C)c2)cc1 | 84.7% (inactive)
O=C(c1cccc(S(=O)(=O)N2CCOCC2)c1)N1CCOCC1 | 94.3% (inactive)
O=C(Nc1ccc2c(c1)nc1n2CCCCC1)c1cc(S(=O)(=O)N2CCOCC2)ccc1Cl | 69% (inactive)
Cc1cc(=O)[nH]c(SCC(N)=O)c1C#N | 121% (inactive)
CCCC(=O)Nc1cc(OCC)c(NC(=O)NC2CCCCC2)cc1OCC | 128% (inactive)
Cc1nc2nc(CSc3nc4ccccc4s3)cc(=O)n2[nH]1 | 94.5% (inactive)
Cc1ccc(S(=O)(=O)NCc2nc3ccccc3c(=O)n2N)cc1 | 87.3% (inactive)
